Seven compounds from PubChem BioAssay (Tox21) can be followed below.

Test [1] is described as follows: qHTS assay for small molecule agonists of the p53 signaling pathway (AID 651631; calls by dose curve; also: nearly all actives have a fitted effect of over 15% in size; also: potency is read from the fitted curve at half-maximal effect). An outline of the steps: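 Fluorescence intensity from cleaved LiveBLAzer B/G substrate (2 h, room temperature) served as the signal. Beforehand, HCT-116 reporter cells bearing p53 response elements were treated 16 h at 37 °C with DMSO-dissolved compounds.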
A general note: In qHTS, concentration-response curves come from the screen itself.

The nature of test [2]: qHTS assay for small molecules that induce genotoxicity in human embryonic kidney cells expressing luciferase-tagged ATAD5 (AID 651632). Also: nearly all actives have a fitted effect of over 15% in size. Also: potency is read from the fitted curve at half-maximal effect. An outline of the steps:
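Test compounds were delivered by pin tool onto HEK293T reporter cells (2,000/well) expressing ATAD5 fused to luciferase. After 16 hr at 37C, 5% CO2, Amplite was added for 30 min at room temperature and luminescence was measured.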

The nature of test [3]: qHTS assay for small molecule agonists of the p53 signaling pathway - cell viability (AID 651633; calls by dose curve;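 also: p53RE-bla HCT reporter cells with a stable beta-lactamase p53 reporter; series mostly up to about 83 µM; nearly all actives have a fitted effect of over 30% in size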). The procedure, abridged:
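Viability counter-read: CellTiter-Glo luminescence (30 min, room temperature) in the same p53RE-bla plates. These plates had been exposed to compounds for 16 h at 37 C.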

A short description of test [4]: qHTS assay for small molecules that induce genotoxicity in human embryonic kidney cells expressing luciferase-tagged ATAD5 - cell viability (AID 651634; calls by dose curve; also: nearly all actives have a fitted effect of over 25% in size; also: potency is read from the fitted curve at half-maximal effect). The procedure, abridged: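 Quantitative high-throughput format. HEK293T cells expressing ATAD5 fused to luciferase were plated at 2,000 cells/well and treated 15.5 hr with compound versus DMSO. Viability was determined by fluorescent live-cell protease substrate, 30 min at 37C.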

Test [5] can be described thus: qHTS assay for small molecule disruptors of the mitochondrial membrane potential (AID 720635). Also: potency is read from the fitted curve at half-maximal effect. The procedure, abridged:
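Mitochondrial membrane potential tracked with Mito-MPS dye, red aggregates (ex 540/em 590 nm) against green monomers (ex 490/em 535 nm). Compound treatment 1 hr at 37C, dye 30 min in HepG2.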

Test [6] is described as follows: qHTS assay to test for compound auto fluorescence at 590 nm (red) in HepG2 cells (AID 720674). The procedure, abridged: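 1 hr compound incubation on HepG2 cells, 37 C, 5% CO2; plate read ex 540 nm / em 590 nm; intensities reported as Rose Bengal sodium equivalents.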
A short description of test [7]: qHTS assay to test for compound auto fluorescence at 535 nm (green) in HepG2 cells (AID 720675).
Test [8] is described as follows: qHTS assay to test for compound auto fluorescence at 460 nm (blue) in HEK293 cells (AID 720678). Also: potency is read from the fitted curve at half-maximal effect. An outline of the steps:
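HEK293 cells (2,000 per well, medium with 10% dialyzed FBS) attached for 4-5 hr at 37C, then received compound and stood overnight at 37C, 5% CO2. Blue fluorescence was read at Ex/Em 405/460 nm and expressed relative to triamterene.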

The nature of test [9]: qHTS assay to test for compound auto fluorescence at 590 nm (red) in HEK293 cells (AID 720679). An outline of the steps:
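HEK293 cells (2,000/well, medium with 10% dialyzed FBS) attached for 4-5 hr at 37C, received 23 nL compound and were incubated overnight at 37C, 5% CO2. Red fluorescence was then read at 540/590nm Ex/Em, referenced to Rose Bengal sodium.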

Test [10] in a line: qHTS assay to test for compound auto fluorescence at 535 nm (green) in HEK293 cells (AID 720680).
Test [11] in a line: qHTS assay to test for compound auto fluorescence at 460 nm (blue) in HEK293 cell free culture (AID 720681). Also: potency is read from the fitted curve at half-maximal effect. An outline of the steps: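 Blue fluorescence (Ex 405/Em 460 nm, triamterene-equivalent) was read immediately after pin transfer of compound or DMSO into medium (DMEM, 10% FBS) without cells.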
A short description of test [12]: qHTS assay to test for compound auto fluorescence at 535 nm (green) in HEK293 cell free culture (AID 720682). An outline of the steps: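 Intrinsic compound fluorescence is measured in culture medium containing 10% FBS, with excitation at 485 nm and detection at 535 nm, referenced to fluorescein.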
Test [13] is described as follows: qHTS assay to test for compound auto fluorescence at 590 nm (red) in HEK293 cell free culture (AID 720683). An outline of the steps: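 Red-channel autofluorescence of compounds in culture medium (DMEM, 10% FBS), no cells, measured at 540/590 nm. Rose Bengal sodium is the reference fluorophore for equivalence.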
A short description of test [14]: qHTS assay to test for compound auto fluorescence at 590 nm (red) in HepG2 cell free culture (AID 720684). An outline of the steps: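 Cell-free; medium MEM + 10% FBS; compound or DMSO added by pintool; read Ex 540/Em 590 nm; Rose Bengal sodium as red reference fluorophore.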
Test [15] in a line: qHTS assay to test for compound auto fluorescence at 460 nm (blue) in HepG2 cell free culture (AID 720685). Also: potency is read from the fitted curve at half-maximal effect. An outline of the steps:
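Cell-free plates of MEM plus 10% FBS received 23 nL compound or DMSO vehicle; blue-channel (405/460 nm) intensity scored against triamterene as reference fluorophore.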

Test [16] in a line: qHTS assay to test for compound auto fluorescence at 535 nm (green) in HepG2 cell free culture (AID 720686).
A short description of test [17]: qHTS assay to test for compound auto fluorescence at 460 nm (blue) in HepG2 cells (AID 720687). Also: potency is read from the fitted curve at half-maximal effect. The procedure, abridged: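 Blue-channel autofluorescence (Ex/Em 405/460 nm, triamterene-equivalent) was measured after 1 hr compound exposure at 37 C, 5% CO2. Cells were HepG2, plated overnight at 37 C in MEM plus 10% FBS.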
Test [18] has as its target Glucocorticoid receptor (Homo sapiens) (UniProt P04150). Put plainly: qHTS assay to identify small molecule antagonists of the glucocorticoid receptor (GR) signaling pathway (AID 720692; active = well fitted inhibition curve with a large enough effect in the signal ratio in the repeat runs, not every such curve was filed as active; the % refers to the signal ratio; also: potency is read from the fitted curve at half-maximal effect). The procedure, abridged:
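GRE-bla HeLa line, dex-stimulated (5 nM final). Compound exposure 18 h, 37 C. Beta-lactamase FRET read after 2 h RT substrate.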

Test [19] is described as follows: qHTS assay for small molecule disruptors of the mitochondrial membrane potential - cell viability (AID 720634; calls by dose curve; also: potency is read from the fitted curve at half-maximal effect; nearly all actives have a fitted effect of over 20% in size). An outline of the steps: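 Same-well counter-screen: following the MMP dye addition, CellTiter-Glo was added to 1 hr compound-treated HepG2 cells and luminescence read after 30 min at room temperature.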
Test [20] addresses Glucocorticoid receptor (Homo sapiens) (UniProt P04150). The experiment in a line: qHTS assay to identify small molecule agonists of the glucocorticoid receptor (GR) signaling pathway (AID 720691; active = well fitted activation curve with a large enough effect in the signal ratio in the repeat runs, not every such curve was filed as active; the % refers to the signal ratio). An outline of the steps: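 A HeLa cervical cancer line expressing GR and a glucocorticoid response element-driven beta-lactamase gene is treated with compounds for 18 h; LiveBLAzer B/G FRET substrate is then applied and fluorescence read.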

Molecules are shown by their SMILES. Values without a mark were called inactive. Inconclusive results are not listed. Calls of active or inactive are those of the source. Unless noted, calls follow the shape of the dose curve; as a rule, active = well fitted curve in the direction sought with a large enough effect in the repeat runs; inconclusive = weak or mixed curves; inactive = no such curve, though single readings can be large; an effect the other way counts as inactive or inconclusive.
Tags tell the direction and shape of the fitted curve or compound fluorescence and quenching.

Glucocorticoid receptor (Homo sapiens), sequence (P04150 whole entry, looked up): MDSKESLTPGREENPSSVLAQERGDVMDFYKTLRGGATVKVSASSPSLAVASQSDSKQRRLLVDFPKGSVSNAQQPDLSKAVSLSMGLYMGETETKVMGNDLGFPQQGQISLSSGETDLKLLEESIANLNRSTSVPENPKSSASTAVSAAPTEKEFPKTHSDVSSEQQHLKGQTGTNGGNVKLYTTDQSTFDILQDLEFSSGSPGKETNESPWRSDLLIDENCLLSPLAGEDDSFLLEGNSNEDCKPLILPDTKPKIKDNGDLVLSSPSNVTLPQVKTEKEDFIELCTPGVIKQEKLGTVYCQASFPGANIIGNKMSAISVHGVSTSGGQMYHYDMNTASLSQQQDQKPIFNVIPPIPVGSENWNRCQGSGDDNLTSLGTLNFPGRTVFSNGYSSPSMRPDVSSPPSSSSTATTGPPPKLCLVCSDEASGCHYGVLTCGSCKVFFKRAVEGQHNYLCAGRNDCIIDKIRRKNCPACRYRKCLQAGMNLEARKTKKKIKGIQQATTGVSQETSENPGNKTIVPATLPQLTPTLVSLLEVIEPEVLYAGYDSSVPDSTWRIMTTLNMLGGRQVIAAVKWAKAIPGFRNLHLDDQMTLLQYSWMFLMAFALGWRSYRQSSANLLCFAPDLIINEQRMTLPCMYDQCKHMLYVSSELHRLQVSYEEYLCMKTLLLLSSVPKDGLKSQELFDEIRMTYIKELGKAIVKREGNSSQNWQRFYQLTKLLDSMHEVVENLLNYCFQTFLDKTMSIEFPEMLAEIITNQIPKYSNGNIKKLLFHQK

With `O[C@@H]([C@H](O)[C@H](O)CBr)[C@H](O)CBr`, the Potency entry in [1], in test [2], in test [3], in test [4], in [5] and in test [6] was “inactive” throughout. Further, the Potency entry in test [7], in test [8], in [9], in test [10], in test [11] and in test [12] was “inactive” in each case. Besides, the Potency entry in test [13], in test [14], in [15], in test [16] and in [17] was “inactive” each time.
Take `O=C(O)c1cc(N=Nc2ccc([N+](=O)[O-])cc2)ccc1O`: the Potency entry in [1], in [3], in [6], in [7], in test [8] and in test [9] was “inactive” in each case. Besides, the Potency result in [10], in test [11], in test [12], in test [13], in test [14] and in test [15] was “inactive” in each case. In addition, the Potency result in test [16] and in [17] was “inactive” each time. Moreover, the Potency in test [2] was 15.1 µM (active); in [4], 53.5 µM (active); in test [5], 53.5 µM (active); in [18], 27 µM (active).
Regarding `C#C[C@]1(OC(C)=O)CC[C@H]2[C@@H]3CCC4=C/C(=N/O)CC[C@@H]4[C@H]3CC[C@@]21CC`, the Potency in test [1] is 33.5 µM (active); in [4] it was 18.8 µM (active); in [19], 10.6 µM (active); in test [5] it was 13.3 µM (active). Moreover, the Potency result in [2], in test [6], in test [7], in test [8], in test [9] and in [11] was “inactive” in each case. Also, the Potency entry in test [12], in test [13], in [14], in test [16] and in [17] was “inactive” in each case.
As for `CC(=O)CC(=O)Nc1ccc(S(=O)(=O)O)cc1`, the Potency result in test [1], in [2], in [3], in test [4], in [6] and in [7] was “inactive” in each case. For the same compound, the Potency entry in [8], in [9], in test [10], in [11], in test [12] and in [13] was “inactive” throughout. The Potency result in test [14], in test [15], in test [16], in [17] and in test [20] was “inactive” throughout.
Take `CC(C)(c1cc(Br)c(OCC(Br)CBr)c(Br)c1)c1cc(Br)c(OCC(Br)CBr)c(Br)c1` (configuration not stated): the Potency entry in test [1], in test [2], in test [3], in [4], in test [6] and in test [7] was “inactive” in each case. In addition, the Potency result in test [8], in test [9], in test [10], in test [11], in test [12] and in test [13] was “inactive” each time. In addition, the Potency entry in test [14], in [15], in test [16], in [17], in [20] and in test [18] was “inactive” in each case.
Regarding `O=S(=O)(O)c1ccc(Nc2nc(Nc3ccc(/C=C/c4ccc(Nc5nc(Nc6ccc(S(=O)(=O)O)cc6)nc(N(CCO)CCO)n5)cc4S(=O)(=O)O)c(S(=O)(=O)O)c3)nc(N(CCO)CCO)n2)cc1`, the Potency is 41.3 µM (active) in test [1]; 31.6 µM [fluorescent] (active) in test [8]; 25.1 µM (active) in test [11]; 35.5 µM [fluorescent] (active) in [15]; 35.5 µM [fluorescent] (active) in [17]. The Potency result in [2], in test [3], in test [4], in test [6], in [7] and in test [9] was “inactive” in each case. Besides, the Potency result in [10], in test [12], in test [13], in test [14] and in [16] was “inactive” in each case.
For `CCC(COC(=O)CCS)(COC(=O)CCS)COC(=O)CCS`, the Potency in test [1] was 68.6 µM (active). The Potency entry in [2], in test [3], in test [4], in test [6], in test [7] and in test [8] was “inactive” each time. Moreover, the Potency entry in test [9], in test [10], in test [11], in test [12], in test [13] and in test [14] was “inactive” each time. The Potency result in test [15], in test [16] and in test [17] was “inactive” throughout.
